{
  "source": "the supplement of paper PMC8975748",
  "note": "Counter-ions that a name gives are not always drawn.",
  "data": [
    {"test_system": "Saccharomyces cerevisiae BY4741 SeMeCo community", "assay": "z-score of subpopulation abundance vs DMSO median, subpopulation auxotrophic for L; higher = larger share of this subpopulation than in DMSO controls", "conditions": "10 µM; 24 h; SM minimal medium; subpopulation (auxotrophy): L", "description": "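Fluorescent four-plasmid SeMeCo (self-establishing metabolically cooperating S. cerevisiae BY4741 community; plasmids pH-mRuby2, pL-mWasabi, pU-eCFP, pM-TagRFP657) was grown 24 h in minimal SM medium with each Selleck FDA-approved drug at 10 µM in 384-well plates. Cells were fixed and imaged by high-content confocal microscopy. For each auxotrophic subpopulation (and the prototroph), a z-score gives the deviation from the DMSO vehicle-control population median.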", "values": [
      {"smiles": "Cc1c(-c2ccc(O)cc2)n(Cc2ccc(OCCN3CCCCCC3)cc2)c2ccc(O)cc12", "note": "[Bazedoxifene HCl]", "z-score of subpopulation abundance": -0.9},
      {"smiles": "Cc1ccc2c(Cl)cc(Cl)c(O)c2n1", "note": "[Chlorquinaldol]", "z-score of subpopulation abundance": 0.46},
      {"smiles": "CC1(C)S[C@@H]2[C@H](NC(=O)Cc3ccccc3)C(=O)N2[C@H]1C(=O)O", "note": "[Benzylpenicillin potassium]", "z-score of subpopulation abundance": 0.24},
      {"smiles": "CC[C@H]1OC(=O)[C@H](C)[C@@H](O[C@H]2C[C@@](C)(OC)[C@@H](O)[C@H](C)O2)[C@H](C)[C@@H](O[C@@H]2O[C@H](C)C[C@H](N(C)C)[C@H]2O)[C@](C)(O)C[C@@H](C)/C(=N\\OCOCCOC)[C@H](C)[C@@H](O)[C@]1(C)O", "note": "[Roxithromycin]", "z-score of subpopulation abundance": -0.94},
      {"smiles": "O=c1[nH]c(=O)n([C@H]2C[C@H](O)[C@@H](CO)O2)cc1I", "note": "[Idoxuridine]", "z-score of subpopulation abundance": 0.48},
      {"smiles": "COc1nc2ccc(Br)cc2cc1[C@@H](c1ccccc1)[C@@](O)(CCN(C)C)c1cccc2ccccc12", "note": "[Bedaquiline fumarate]", "z-score of subpopulation abundance": -0.13},
      {"smiles": "C[C@H](NCc1ccc(OCc2cccc(F)c2)cc1)C(N)=O", "note": "[Safinamide]", "z-score of subpopulation abundance": -0.58},
      {"smiles": "Oc1c(Cl)cc(Cl)c(Cl)c1Cc1c(O)c(Cl)cc(Cl)c1Cl", "note": "[Hexachlorophene]", "z-score of subpopulation abundance": -1.4},
      {"smiles": "O=C1Nc2ccccc2C1=O", "note": "[Isatin]", "z-score of subpopulation abundance": -0.04},
      {"smiles": "CSc1nc2cc(Cl)c(Oc3cccc(Cl)c3Cl)cc2[nH]1", "note": "[Triclabendazole]", "z-score of subpopulation abundance": -0.07},
      {"smiles": "Cc1ccc(Nc2c(F)cccc2Cl)c(CC(=O)O)c1", "note": "[Lumiracoxib]", "z-score of subpopulation abundance": -1.37},
      {"smiles": "C[C@]12CC[C@@H]3c4ccc(O)cc4CC[C@H]3[C@@H]1CCC2=O", "note": "[Estrone]", "z-score of subpopulation abundance": 0.44},
      {"smiles": "CO[C@H]1C[C@@H]2CC[C@@H](C)[C@@](O)(O2)C(=O)C(=O)N2CCCC[C@H]2C(=O)O[C@H]([C@H](C)C[C@@H]2CC[C@@H](OP(C)(C)=O)[C@H](OC)C2)CC(=O)[C@H](C)/C=C(\\C)[C@@H](O)[C@@H](OC)C(=O)[C@H](C)C[C@H](C)/C=C/C=C/C=C/1C", "note": "[Ridaforolimus (Deforolimus, MK-8669)]", "z-score of subpopulation abundance": -0.55},
      {"smiles": "CC(C(=O)O)c1cccc(C(=O)c2ccccc2)c1", "note": "(stereo not given) [Ketoprofen]", "z-score of subpopulation abundance": 1.73},
      {"smiles": "CCOc1cc(N)c([N+](=O)[O-])cc1C(=O)NC1CCN(CC2CC=CCC2)CC1", "note": "(stereo not given) [Cinitapride Hydrogen Tartrate]", "z-score of subpopulation abundance": -0.2},
      {"smiles": "Nc1ccc(S(=O)(=O)Nc2nccs2)cc1", "note": "[Sulfathiazole]", "z-score of subpopulation abundance": -0.12},
      {"smiles": "O=C(c1ccccc1)c1ccc2n1CCC2C(=O)O", "note": "(stereo not given) [Ketorolac tromethamine salt]", "z-score of subpopulation abundance": 0.3},
      {"smiles": "CCCCCCCCCC(=O)NC1C(Oc2c3cc4cc2Oc2ccc(cc2Cl)C(OC2OC(CO)C(O)C(O)C2NC(C)=O)C2NC(=O)C(NC(=O)C4NC(=O)C4NC(=O)C(Cc5ccc(c(Cl)c5)O3)NC(=O)C(N)c3ccc(O)c(c3)Oc3cc(O)cc4c3)c3ccc(O)c(c3)-c3c(OC4OC(CO)C(O)C(O)C4O)cc(O)cc3C(C(=O)O)NC2=O)OC(CO)C(O)C1O", "note": "(stereo not given) [Teicoplanin]", "z-score of subpopulation abundance": -0.21},
      {"smiles": "CCCCNc1ccc(C(=O)OCCN(C)C)cc1", "note": "[Tetracaine HCl]", "z-score of subpopulation abundance": -0.03},
      {"smiles": "Cc1onc(-c2c(F)cccc2Cl)c1C(=O)N[C@@H]1C(=O)N2[C@@H]1SC(C)(C)[C@@H]2C(=O)O", "note": "[Flucloxacillin sodium]", "z-score of subpopulation abundance": -0.25},
      {"smiles": "CCOC(=O)C1=C(C)NC(C)=C(C(=O)OC)C1c1cccc(Cl)c1Cl", "note": "(stereo not given) [Felodipine]", "z-score of subpopulation abundance": 1.68},
      {"smiles": "Cc1cc(/C=C/c2ccc3cc(N(C)C)ccc3[n+]2C)c(C)n1-c1ccccc1", "note": "[pyrvinium]", "z-score of subpopulation abundance": -1.29},
      {"smiles": "CC[N+](CC)(CC)CC", "note": "[Tetraethylammonium bromide]", "z-score of subpopulation abundance": -0.06},
      {"smiles": "CN1[C@@H](CC(=O)c2ccccc2)CCC[C@H]1C[C@H](O)c1ccccc1", "note": "[Lobeline hydrochloride]", "z-score of subpopulation abundance": -0.58},
      {"smiles": "CC[C@H](C)C(=O)O[C@H]1C[C@H](O)C=C2C=C[C@H](C)[C@H](CC[C@@H](O)C[C@@H](O)CC(=O)O)[C@H]21", "note": "[Pravastatin]", "z-score of subpopulation abundance": -0.43},
      {"smiles": "CN[C@@H]1[C@H](O[C@H]2[C@H](O[C@H]3[C@H](O)[C@@H](O)[C@H](N=C(N)N)[C@@H](O)[C@@H]3N=C(N)N)O[C@@H](C)[C@]2(O)C=O)O[C@@H](CO)[C@H](O)[C@H]1O", "note": "[Streptomycin sulfate]", "z-score of subpopulation abundance": -1.14},
      {"smiles": "CCCc1nc(C)c2c(=O)nc(-c3cc(S(=O)(=O)N4CCN(CC)CC4)ccc3OCC)[nH]n12", "note": "[Vardenafil HCl Trihydrate]", "z-score of subpopulation abundance": 0.04},
      {"smiles": "CN(C)c1ccc(O)c2c1C[C@H]1C[C@H]3[C@H](N(C)C)C(=O)C(C(N)=O)=C(O)[C@@]3(O)C(=O)C1=C2O", "note": "[Minocycline HCl]", "z-score of subpopulation abundance": -0.03},
      {"smiles": "COc1ccc(CNc2nc(N3CCC[C@H]3CO)ncc2C(=O)NCc2ncccn2)cc1Cl", "note": "[Avanafil]", "z-score of subpopulation abundance": -0.77},
      {"smiles": "Cc1ncc([N+](=O)[O-])n1CCO", "note": "[Metronidazole]", "z-score of subpopulation abundance": 0.11},
      {"smiles": "O=C(O[C@@H]1C[C@@H]2C[C@H]3C[C@H](C1)N2CC3=O)c1c[nH]c2ccccc12", "note": "[Dolasetron Mesylate]", "z-score of subpopulation abundance": -0.52},
      {"smiles": "Cc1ccc(-c2cc(C(F)(F)F)nn2-c2ccc(S(N)(=O)=O)cc2)cc1", "note": "[Celecoxib]", "z-score of subpopulation abundance": 0.82},
      {"smiles": "CCn1cc(C(=O)O)c(=O)c2cc(F)c(N3CCNCC3)nc21", "note": "[Enoxacin Sesquihydrate]", "z-score of subpopulation abundance": -0.96},
      {"smiles": "CCC1(C)CC(=O)NC1=O", "note": "(stereo not given) [Ethosuximide]", "z-score of subpopulation abundance": 0.6},
      {"smiles": "CCN(CC)C(=O)N1CCN(C)CC1", "note": "[Diethylcarbamazine citrate]", "z-score of subpopulation abundance": -0.21},
      {"smiles": "CN1CCN2c3ncccc3Cc3ccccc3C2C1", "note": "(stereo not given) [Mirtazapine]", "z-score of subpopulation abundance": -0.64},
      {"smiles": "CCC(C)(C)C(=O)O[C@H]1C[C@@H](C)C=C2C=C[C@H](C)[C@H](CC[C@@H]3C[C@@H](O)CC(=O)O3)[C@H]21", "note": "[Simvastatin]", "z-score of subpopulation abundance": -0.13},
      {"smiles": "O=C(CCCN1CC=C(n2c(=O)[nH]c3ccccc32)CC1)c1ccc(F)cc1", "note": "[Droperidol]", "z-score of subpopulation abundance": 0.41},
      {"smiles": "NC[C@H]1O[C@H](O[C@H]2[C@H](O[C@@H]3O[C@H](CO)[C@@H](O)[C@H]3O)[C@@H](O)[C@H](N)C[C@@H]2N)[C@H](N)[C@@H](O)[C@@H]1O", "note": "[Ribostamycin Sulfate]", "z-score of subpopulation abundance": -0.39},
      {"smiles": "Nc1ccc(S(=O)(=O)Nc2ccnn2-c2ccccc2)cc1", "note": "[Sulfaphenazole]", "z-score of subpopulation abundance": 0.58}
    ]}
  ]
}
